Values without a mark were called inactive. No rule for the calls is given here.

What is called inhibition is the drop in the measured response relative to a control, in per cent.

The assay deals with Pantothenate synthetase (Mycobacterium tuberculosis (strain ATCC 25618 / H37Rv)) (UniProt P9WIL5). Briefly: Recombinant Mtb pantothenate synthetase (PanC) inhibitors, coupled enzyme, confirmatory (AID 375).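 Also: 0% = full reaction with vehicle and 100% = no enzyme background.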 The settings on record: coupled enzyme assay; at 10 µM, hits give high values.
Pantothenate synthetase (Mycobacterium tuberculosis (strain ATCC 25618 / H37Rv)), sequence (P9WIL5 whole entry, looked up): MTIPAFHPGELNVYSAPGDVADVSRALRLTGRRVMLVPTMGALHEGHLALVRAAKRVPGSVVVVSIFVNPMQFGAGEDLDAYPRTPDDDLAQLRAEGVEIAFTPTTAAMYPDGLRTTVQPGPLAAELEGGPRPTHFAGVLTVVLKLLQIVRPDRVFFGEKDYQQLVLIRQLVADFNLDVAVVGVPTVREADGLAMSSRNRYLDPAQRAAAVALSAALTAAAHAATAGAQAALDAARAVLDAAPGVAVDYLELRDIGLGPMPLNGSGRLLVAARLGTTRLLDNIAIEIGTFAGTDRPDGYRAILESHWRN
With `O=C(CCSc1nccn1Cc1ccccc1)N1CCOCC1`, the inhibition is 0%. Turning to `CC(=O)N(C(C)=O)c1cccc2c(N(C(C)=O)C(C)=O)cccc12`, the inhibition is 1%. To `O=C(Nc1cccc(NC(=O)c2cccnc2)c1)c1cccnc1` belongs 1%. For `COC(=O)C1=C(C)NC(C)=C(C(=O)OC)C1C(=O)OC1CCCCC1=O` (stereo not given), the inhibition was 0%.

As to `O=C(COC(=O)C1=COCCO1)Nc1ccccc1Oc1ccccc1`, the inhibition is 1%.

On to `Cc1cc(C)n(-c2nnc(C)n2/N=C/c2ccccc2F)n1`, for which the inhibition was 9%.

Regarding `CCC1=C(C(=O)OC)C(c2cc(OC)ccc2OC)C(C#N)=C(N)O1` (stereo not given), the inhibition was 8%. For `COC(=O)c1cc2ccsc2n1CC(=O)Nc1cc(C)cc(C)c1`, the inhibition is 0%. In the case of `O=C(C1CCC(N2C(=O)C3CC=CCC3C2=O)CC1)N1CCCCC1` (stereo not given), the inhibition is 1%.

In the case of `COc1ccc(Br)cc1S(=O)(=O)N1CCOCC1`, the inhibition is 0%. Next, `O=C(CSC1=NCCS1)NCc1ccco1`: 0%; `N#Cc1ccccc1Cn1c(=O)n(Cc2ccc(C(=O)NCc3ccco3)cc2)c(=O)c2sccc21`: 9%; `Cc1[nH]n(C(N)=S)c(=O)c1C(c1ccccc1)C(C#N)C#N` (stereo not given): 0%. Next, `O=C(Cn1cnc2c(cnn2-c2ccccc2)c1=O)NCCc1ccccc1`: 0%; `CCOc1ccc(-c2nnc(SCC(=O)N3CCN(c4ccccc4)CC3)o2)cc1`: 0%; `CCOC(=O)C(CC)(CCC(=O)O)c1csc(N)n1` (stereo not given): 0%. To `Cc1onc(-c2c(F)cccc2Cl)c1C(=O)Nc1nc2c(s1)CCCC2` belongs 0%; to `O=C(Nc1ccncc1)C1CCCN(S(=O)(=O)c2cccc3cccnc23)C1` (stereo not given), 0%; to `COc1ccc(C2(C(=O)Nc3c(C)n(C)n(-c4ccccc4)c3=O)CCCC2)cc1OC`, 1%. Consider `Cc1ccccc1CSCC(=O)c1c(N)n(C)c(=O)n(C)c1=O`, for which the inhibition was 2%.

Take `COC(=O)Nc1ccc(S(=O)(=O)N2CCCCCC2)cc1`: the inhibition is 0%.

With `Cc1cccc(N2CCN(C(=O)c3cc4ccccc4oc3=O)CC2)c1C`, the inhibition is 0%. Next, `CCOC(=O)C1CCCN(CC(=O)NC2CC2)C1` (stereo not given): 6%. Next, `CC(C)=CCSc1nnc(CCNC(=O)OC(C)(C)C)o1`: 3%; `O=S(=O)(c1ccc(OCC(O)CN2CCC(Cc3ccccc3)CC2)cc1)N1CCOCC1` (stereo not given): 1%; `Cc1[nH]c2ccccc2c(=O)c1CN1CCCCC1`: 0%.

As for `OCc1cn(-c2ccccc2)nc1-c1ccc2c(c1)OCCO2`, the inhibition is 0%. `Cc1ccc(/C=c2\sc3nc(-c4ccccc4Br)nn3c2=O)o1`: the inhibition is 0%.

For `CC(NC(=O)c1ccccc1NC(=O)c1ccco1)C(=O)O` (stereo not given), the inhibition is 0%. With `CCOC(=O)CSc1nnc2n1C(C)(C)Cc1ccccc1-2`, the inhibition is 3%.

For `CCN(CC)S(=O)(=O)c1cccc(-c2nnc(SCCOc3ccccc3C)o2)c1`, the inhibition is 1%. As for `CN(C)c1cc(NC(=O)CN2CCOCC2)c2ccccc2n1`, the inhibition was 3%. Consider `Cc1cccc(N2CCN(Cc3c(C)n(C)n(-c4ccccc4)c3=O)CC2)c1C`, for which the inhibition was 0%. For the compound `Cc1oc2cc(O)ccc2c(=O)c1-c1cnn(-c2ccccc2)c1`, the inhibition is 5%. Turning to `Cc1cc2c(c(=O)o1)C(C13C=CC(CC1)C3)C(C#N)=C(N)O2` (stereo not given), the inhibition is 0%. To `Cc1cc(C)n(-c2nc3c(c(=O)n(Cc4ccc(Cl)c(Cl)c4)c(=O)n3C)n2C)n1` belongs 1%; to `Clc1cc2c(c(Cn3cnc4ccccc43)c1)OCOC2`, 0%; to `CN(C1CCCCC1)S(=O)(=O)c1ccc(S(=O)(=O)N2CCN(CCC#N)CC2)cc1`, 6%. Next, `COc1ccc(C2(CN(C(C)=O)C(C)=O)CCCC2)cc1OC`: 2%; `O=C1C(Cl)=C(N2CCCCC2)C(=O)N1c1ccccc1Cl`: 7%.

These data come from PubChem BioAssay.
